The nature of experiment [1]: NCI Yeast Anticancer Drug Screen. Data for the rad50 strain (AID 155).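 Further: 0% = growth of vehicle-only cultures of the same strain.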 As to conditions: S. cerevisiae rad50 strain growth inhibition; at 50.0 µM; active compounds read high. Summed up: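 A DNA repair-deficient yeast mutant serves as the test organism; compound-induced growth inhibition is calculated against vehicle-treated cells.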
A short description of experiment [2]: NCI Yeast Anticancer Drug Screen. Data for the mec2-1 strain (AID 157). The settings on record: S. cerevisiae mec2-1 strain, at 50.0 µM, active compounds read high. Summed up:
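Strain: mec2-1 (DNA repair/cell cycle alteration). Compound exposure, then growth measured; inhibition expressed relative to vehicle.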

Experiment [3] can be described thus: NCI Yeast Anticancer Drug Screen. Data for the sgs1 mgt1 strain (AID 161).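 Further: 0% = growth of cultures given vehicle only.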 As to conditions: S. cerevisiae sgs1 mgt1 strain, at 50.0 µM, active compounds read high. Summed up: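 Read-out: growth inhibition vs vehicle controls. Cells: mutant yeast strain deficient in DNA damage repair.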
A short description of experiment [4]: NCI Yeast Anticancer Drug Screen. Data for the cln2 rad14 strain (AID 165).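 Further: 0% = growth equal to vehicle treated cultures.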 As to conditions: S. cerevisiae cln2 rad14 strain, at 50.0 µM, active compounds read high. The essentials:
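Compounds are applied to the cln2 rad14 yeast strain, and growth is then compared with that of vehicle-treated cultures to give inhibition.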

A short description of experiment [5]: NCI Yeast Anticancer Drug Screen. Data for the bub3 strain (AID 167). As to conditions: S. cerevisiae bub3 mutant strain, at 50.0 µM, active compounds read high. The essentials:
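Inhibition values come from growth of compound-treated mutant yeast normalised to vehicle-treated controls.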

The nature of experiment [6]: NCI Yeast Anticancer Drug Screen. Data for the mlh1 rad18 strain (AID 175). As to conditions: S. cerevisiae mlh1 rad18 strain growth inhibition; at 50.0 µM; active compounds read high. Summed up:
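Read-out is yeast growth inhibition, calculated against vehicle-only controls. The compound was applied to a strain engineered with DNA damage repair alterations.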

This is part of a sample that, as a whole, favours compounds with a hit. Of some 79,000 tested, about 15% had one in any assay. Values without a mark were called inactive. Active and inactive are the calls of the source. No stated cut-off is given here; in the data, active means growth inhibition above about 70%; inactive means the rest.

As for `NC(N)=NC(N)=Nc1ccc(N=C(N)N=C(N)N)cc1`, the growth inhibition in experiment [1] is 3.55%; in experiment [2], -12.7%; in experiment [3] it was -6.2%; in experiment [4], -0.75%; in experiment [5], 10.2%; in experiment [6], -1.3%.
Regarding `N#Cc1c(=O)[nH]c(=O)n2c1[nH]c1ccccc12`, the growth inhibition in experiment [1] is 14.7%; in experiment [2], 19.3%; in experiment [3] it was 11.9%; in experiment [4], -32.4%; in experiment [5], 12.1%; in experiment [6], 8.15%.
Regarding `O=C(CC1Sc2ccccc2NC1=O)Nc1cc(Cl)ccc1Cl` (stereo not given), the growth inhibition was -2.6% in experiment [1]; -18.3% in experiment [2]; -4.55% in experiment [3]; 25.3% in experiment [4]; 8.7% in experiment [5]; -1.45% in experiment [6].
Turning to `CC(=O)Nc1nc(Cl)c2cc[nH]c2n1`, the growth inhibition in experiment [1] is -1.05%; in experiment [2], 2.5%; in experiment [3] it was -5.5%; in experiment [4] it was -10.3%; in experiment [5], -11.9%; in experiment [6] it was -11.6%.
Consider `NC(=O)C(=O)N/N=C(\CC1(O)C(=O)Nc2ccccc21)c1ccc2ccccc2c1` (stereo not given), for which the growth inhibition in experiment [1] was 17.4%; in experiment [2], 16.5%; in experiment [3], 7.5%; in experiment [4], 48.5%; in experiment [5], 35%; in experiment [6], 12.1%.
For `O=[N+]([O-])CC1(O)CCCCC1`, the growth inhibition in experiment [1] is 25.6%; in experiment [2] it was 9.05%; in experiment [3], 11.2%; in experiment [4] it was 7.95%; in experiment [5] it was -0.65%; in experiment [6] it was 0.9%.
Turning to `CC(=O)c1ccc2c(Br)ccc3c2c1CC3`, the growth inhibition in experiment [1] is 12.3%; in experiment [2] it was 10.3%; in experiment [3], 4.25%; in experiment [4], 10.4%; in experiment [5], 16.1%; in experiment [6] it was 9.55%.
As for `O=C(CCN1CCCCC1)c1cc(Cl)ccc1Cl`, the growth inhibition in experiment [1] is 88.4% (active); in experiment [2], 68.4%; in experiment [3] it was 93.1% (active); in experiment [4], 62.5%; in experiment [5], 91% (active); in experiment [6], 80.2% (active).
Regarding `CN(C)CCCNc1nc(Cl)nc2nc(-c3ccccc3)c(-c3ccccc3)nc12`, the growth inhibition in experiment [1] was 50.2%; in experiment [2], 31%; in experiment [3], 60.5%; in experiment [4], 36%; in experiment [5], 28.9%; in experiment [6], 61.2%.
Regarding `C/C(=N\NC(=S)N1CCN(c2ncccn2)CC1)c1ccccn1`, the growth inhibition in experiment [1] is -2.4%; in experiment [2], -7.1%; in experiment [3], -6.8%; in experiment [4] it was -21.8%; in experiment [5] it was 9.35%; in experiment [6], 4.2%.
In the case of `O=c1nc(Oc2ccccc2)nc2ccc(Cl)nn12`, the growth inhibition in experiment [1] was 3.4%; in experiment [2], 31.4%; in experiment [3] it was 6.95%; in experiment [4], 5.7%; in experiment [5], 40.9%; in experiment [6], 3.1%.
As to `CC(=O)Nc1ccc(C(O)/C(=N/N)c2nc3ccc(Cl)cc3[nH]c2=O)cc1` (stereo not given), the growth inhibition is 9.15% in experiment [1]; -8.9% in experiment [2]; -6% in experiment [3]; -1.1% in experiment [4]; 5.55% in experiment [5]; -26.9% in experiment [6].
As to `CC(C)(C(=Nc1ccc([N+](=O)[O-])cc1)N1CCOCC1)c1ccccc1`, the growth inhibition in experiment [1] is 9%; in experiment [2], 6.7%; in experiment [3] it was 5.05%; in experiment [4], 34.6%; in experiment [5], 32.1%; in experiment [6], 22.6%.
As to `Nc1nc(SCC(=O)O)[nH]c(=O)c1NS(=O)(=O)c1ccccc1[N+](=O)[O-]`, the growth inhibition in experiment [1] is 21.4%; in experiment [2] it was -4.1%; in experiment [3], -2.4%; in experiment [4] it was 23.1%; in experiment [5] it was 2.75%; in experiment [6] it was 5.6%.
Turning to `N[C@@H](Cc1ccccc1)C(=O)NCCNC(=O)[C@@H](N)Cc1ccccc1`, the growth inhibition is -13.1% in experiment [1]; -3.25% in experiment [2]; -8.85% in experiment [3]; 17.2% in experiment [4]; -0.7% in experiment [5]; 3.45% in experiment [6].
In the case of `OC(c1ccccc1)(C(F)(F)F)C(F)(F)F`, the growth inhibition in experiment [1] is 3%; in experiment [2] it was 5.85%; in experiment [3] it was 6.1%; in experiment [4], 14.3%; in experiment [5], 9.9%; in experiment [6], 8.75%.
As for `O=C(O)c1ccc(Br)cc1C(=O)O`, the growth inhibition in experiment [1] is 7.6%; in experiment [2] it was 3.6%; in experiment [3] it was 1.5%; in experiment [4] it was 4.35%; in experiment [5] it was 4.65%; in experiment [6], -1.6%.
For `CC(C)(C)c1ccc(O)c(C(O)c2ccncc2)c1` (stereo not given), the growth inhibition was 7.3% in experiment [1]; -12.4% in experiment [2]; 9.15% in experiment [3]; -6.75% in experiment [4]; 1.6% in experiment [5]; 16.6% in experiment [6].
Take `CCOC(=O)/C(C#N)=C/c1c(-c2ccccc2)nn2ccccc12`: the growth inhibition in experiment [1] is 42.6%; in experiment [2], 26.6%; in experiment [3] it was 28.1%; in experiment [4], -2.4%; in experiment [5], -7.7%; in experiment [6], 20.6%.
With `Cc1c2cnccc2c(CO)c2[nH]c3ccccc3c12`, the growth inhibition was 11.6% in experiment [1]; -10.2% in experiment [2]; 8.2% in experiment [3]; 4.6% in experiment [4]; -10.9% in experiment [5]; 59.7% in experiment [6].
